Reference: PubChem BioAssay (NCATS)
Inconclusive results are not listed. A call without a number means that no potency is given here. Calls of active or inactive are those of the source. Unless noted, calls follow the shape of the full dose curve. Numbered stars: 1 amine (or outer) side, 2 acyl side, 3 side chain; on linkers, the order of the positions; unused ones are H or OH. Bridge positions count the residues as written; N and C are the ends. Square brackets hold non-standard residues; d marks the D form. Peptide text beside a SMILES is read from it. * marks the point of attachment. ξ: configuration not given here. ξhTyr(3S-OH,4S-OH,3'-OSO3H) = NC(C(=O)O)[C@H](O)[C@@H](O)c1ccc(O)c(OS(=O)(=O)O)c1; Orn(4R-OH,5R-OH) = O=C([C@H](C[C@@H](O)[C@@H](O)N[*:3])N[*:1])[*:2]; X2 = CCCCCOc1ccc(-c2cc(-c3ccc(C(=O)*)cc3)no2)cc1; X3 = C[C@H]1CN([*:1])C(C(=O)[*:2])[C@H]1O; ξGln(3R-OH) = NC(=O)C[C@@H](O)C(N)C(=O)O; ξPro(4R-OH) = O=C(O)C1C[C@@H](O)CN1; ξThr(3R) = C[C@@H](O)C(N)C(=O)O

Columns and labels:
[1] = Primary qHTS for Huh7 cytotoxicity: counterscreen for inhibitors of MERS-S pseudotyped particle cell entry (AID 1479147); conditions: outcome: dose series up to 57.1 µM unless noted
[2] = Primary qHTS for Vero E6 cytotoxicity: counterscreen for inhibitors of SARS-S pseudo-typed particle cell entry (AID 1479150); conditions: outcome: dose series up to 57.1 µM unless noted
[3] = Cytotoxicity counterscreen for inhibitors of SARS-CoV-2 cell entry (AID 1645845); also: nearly all actives have a fitted effect of over 50% in size
Method in brief: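 ATP-content luminescence (ATPLite 1step, 15 min RT) read after 48 h compound exposure of Expi293F cells stably expressing human ACE2; normalized to cells-only wells and media-only wells.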

CRL-7250 = normal cell line; experiment: qHTS assay to identify novel small-molecules to repurpose for Merkel cell carcinoma treatment (AID 1296009; active = well fitted inhibition curve with a large enough effect; also: nearly all actives have a fitted effect of over 60% in size); conditions: MCC and control cell lines, CellTiter-Glo viability, 72 h; series mostly up to 92 µM
Method in brief: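 Cell viability, measured as CellTiter-Glo luminescence, was normalized between DMSO and no-cell wells. The cells had been exposed to 8- or 11-point compound dilutions for 72 hr at 37 degree celsius.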

[4] = qHTS for Inhibitors of the Functional Ribonucleoprotein Complex (vRNP) of Lassa (LASV) Arenavirus: Viability assay - alamar blue signal for LASV Primary Screen (AID 1347083; calls by dose curve; tested in HEK293 reporter line; also: potency is read from the fitted curve at half-maximal effect; nearly all actives have a fitted effect of over 80% in size)
[5] = qHTS for Inhibitors of the Functional Ribonucleoprotein Complex (vRNP) of Lymphocytic Choriomeningitis Arenaviruses (LCMV): Viability assay - alamar blue signal for LCMV Primary Screen (AID 1347085; calls by dose curve; tested in HEK293 reporter line; also: potency is read from the fitted curve at half-maximal effect; nearly all actives have a fitted effect of over 80% in size)
[6] = Primary qHTS to identify inhibitors of SARS-CoV-2 cell entry (AID 1645846); conditions: activity change, negative = inhibition: at 57.1 µM (top of the series) unless noted; also: nearly all actives have a fitted effect of over 45% in size
Method in brief: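 Using luciferase-reporting pseudoviruses carrying Wuhan-Hu-1 spike, the screen tracks entry into stably ACE2-expressing cells over 48 hr. Activity is expressed relative to spike particles versus particles lacking any fusion protein.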

[7] = qHTS profiling of the MIPE4 collection as inhibitors of Plasmodium falciparum (3D7) proliferation (AID 743344; call rule not given here); conditions: P. falciparum 3D7 in erythrocytes, SYBR Green DNA fluorescence, 72 h; at 28.5 µM (top of the series) unless noted
Method in brief: (§1)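 Parasite DNA was quantified by SYBR Green I fluorescence (ex 485, em 535 nm) after overnight lysis in saponin/Triton buffer at room temperature. Cultures at 0.3% parasitemia and 2.5% hematocrit were first exposed to compound for 72 h at 37 C; signals were normalised to artemisinin (0.29 uM) and vehicle wells.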

[8] = qHTS profiling of the MIPE4 collection as inhibitors of Plasmodium falciparum (DD2) proliferation (AID 743345; call rule not given here); conditions: P. falciparum Dd2 in erythrocytes, SYBR Green DNA, 72 h; at 28.5 µM (top of the series) unless noted
Method in brief: as §1

[9] = molecular target: Nucleoprotein (Lymphocytic choriomeningitis virus (strain Armstrong)) (UniProt P09992); experiment: qHTS for Inhibitors of the Functional Ribonucleoprotein Complex (vRNP) of Lymphocytic Choriomeningitis Arenaviruses (LCMV): LCMV Primary Screen - GLuc reporter signal (AID 1347086); also: potency is read from the fitted curve at half-maximal effect; nearly all actives have a fitted effect of over 70% in size
[10] = qHTS for inhibitors of Rabies Virus screened against the NCATS CANVASS Library (AID 1347402)
[11] = Primary qHTS for inhibitors of SARS-S pseudo-typed particle cell entry (AID 1479145); also: nearly all actives have a fitted effect of over 45% in size
[12] = Primary qHTS for inhibitors of MERS-S pseudo-typed particle cell entry (AID 1479149); also: nearly all actives have a fitted effect of over 60% in size
[13] = Confirmatory qHTS for VERO E6 Cytotoxicity Assay: Counterscreen for SARS-CoV-2 CPE Assay (AID 1508605); also: nearly all actives have a fitted effect of over 60% in size
[14] = Confirmatory qHTS to identify inhibitors of SARS-CoV-2 cell entry (AID 1645844); also: potency is read from the fitted curve at half-maximal effect; nearly all actives have a fitted effect of over 45% in size
Method in brief: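 Luminescence entry read-out after 48 h: spike-pseudotyped MLV particles (Wuhan-Hu-1, 19-aa C-terminal truncation) added to compound-pretreated (1 h) HEK293-ACE2 cells; Data were normalised to bald PP and spike PP wells.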

[15] = VSVG counterscreen qHTS to identify inhibitors of SARS-CoV-2 cell entry (AID 1645847); also: potency is read from the fitted curve at half-maximal effect; nearly all actives have a fitted effect of over 65% in size
Method in brief: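 Entry of VSV-G pseudotyped particles into human ACE2-expressing HEK293 cells was measured by luciferase luminescence 48 h after infection, with compound added 1 h beforehand.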

Nucleoprotein (Lymphocytic choriomeningitis virus (strain Armstrong)), sequence (P09992 whole entry, looked up): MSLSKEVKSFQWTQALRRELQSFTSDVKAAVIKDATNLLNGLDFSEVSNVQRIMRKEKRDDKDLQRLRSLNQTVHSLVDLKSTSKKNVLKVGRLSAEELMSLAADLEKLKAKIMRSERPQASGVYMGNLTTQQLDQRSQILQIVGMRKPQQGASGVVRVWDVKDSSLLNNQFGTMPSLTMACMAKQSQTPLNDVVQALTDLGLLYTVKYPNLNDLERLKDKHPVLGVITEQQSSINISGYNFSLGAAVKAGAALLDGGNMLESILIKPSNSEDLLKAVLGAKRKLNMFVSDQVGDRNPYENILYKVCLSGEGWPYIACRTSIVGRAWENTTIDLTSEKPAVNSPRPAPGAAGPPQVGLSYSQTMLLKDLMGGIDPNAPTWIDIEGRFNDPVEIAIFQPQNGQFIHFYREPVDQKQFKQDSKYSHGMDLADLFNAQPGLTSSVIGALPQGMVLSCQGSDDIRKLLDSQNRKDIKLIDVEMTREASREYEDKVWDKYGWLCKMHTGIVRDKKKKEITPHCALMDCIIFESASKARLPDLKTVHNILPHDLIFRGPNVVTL

For O=c1[nH]c2ccccc2n1CCN1CCN(c2cccc(C(F)(F)F)c2)CC1, the outcome [1] was “inactive”, the outcome [2] was “inactive” and the Potency [3] was “inactive”. The Potency (CRL-7250) was “inactive”.

For CC1(C)Cc2c(sc(NC(=S)NC(=O)c3ccccc3)c2C(=O)O)CO1, the Potency [4] was 21.7 µM (active), the Potency [5] was 38.5 µM (active) and the Potency [3] was “inactive”. The Potency [6] was “inactive” and the Potency (CRL-7250) was “inactive”.

In the case of CCCCCCCCCCCC1=C(O)C(=O)C=C(O)C1=O, the Potency [4] is reported as 4.85 µM (active), the Potency [3] is reported as “inactive” and the Potency [6] is reported as “inactive”. The Potency (CRL-7250) was “inactive”.

In the case of NC(=O)c1cccc(-c2cccc(OC(=O)NC3CCCCC3)c2)c1, the parasite growth, % of DMSO control [7] is reported as 81%, the parasite growth remaining, % of DMSO control (lower = more inhibition) [8] is reported as 98% and the Potency [4] is reported as 4.32 µM (active). The Potency [5] was 8.63 µM (active), the Potency [9] was 6.85 µM (active) and the Potency [3] was “inactive”. The Potency (CRL-7250) was “inactive”.

For CC1=C2C(=O)O[C@@H](c3ccoc3)[C@]2(C)CCC1, the outcome [10] was “inactive” and the Potency (CRL-7250) was “inactive”.

In the case of CCCCCOc1ccc(-c2cc(-c3ccc(C(=O)N[C@H]4C[C@@H](O)[C@@H](O)NC(=O)C5[C@@H](O)[C@@H](C)CN5C(=O)C([C@H](O)CC(N)=O)NC(=O)C([C@H](O)[C@@H](O)c5ccc(O)c(OS(=O)(=O)O)c5)NC(=O)C5C[C@@H](O)CN5C(=O)C([C@@H](C)O)NC4=O)cc3)no2)cc1 (stereo partly drawn) (X2-[Orn(4R-OH,5R-OH)][ξThr(3R)][ξPro(4R-OH)][ξhTyr(3S-OH,4S-OH,3'-OSO3H)][ξGln(3R-OH)][X3]; lactam 1-C), the Potency [11] is reported as “inactive”, the outcome [1] is reported as “inactive [at 26.4 µM]” and the Potency [12] is reported as “inactive”. The outcome [2] was “inactive”, the Potency [3] was “inactive” and the Potency (CRL-7250) was “inactive”.

In the case of COc1ccc(CN2CCN(CCCSc3cc(C(C)(C)C)c(O)c(C(C)(C)C)c3)CC2)c(OC)c1OC, the Potency [13] is reported as “inactive” and the outcome (CRL-7250) is reported as “inactive [at 9.27 µM]”.

In the case of COC(=O)N(C)c1c(N)nc(-c2nn(Cc3ccccc3F)c3ncccc23)nc1N, the Potency [11] is reported as “inactive”, the outcome [1] is reported as “inactive” and the Potency [12] is reported as “inactive”. The outcome [2] was “inactive”, the Potency [3] was “inactive” and the Potency [6] was “inactive”. The Potency (CRL-7250) was “inactive”.

With CCc1c(Cl)c(O)c(Cl)c(O)c1C(=O)O[C@H]1[C@H](O)[C@H](OC)[C@H](OC/C2=C\C=C\C[C@H](O)/C(C)=C\[C@H](CC)[C@@H](O[C@@H]3OC(C)(C)[C@@H](OC(=O)C(C)C)[C@H](O)[C@@H]3O)/C(C)=C/C(C)=C/C[C@@H]([C@@H](C)O)OC2=O)O[C@@H]1C the Potency [11] was “inactive”, the outcome [1] was “inactive” and the outcome [2] was “inactive”. The Potency (CRL-7250) was “inactive”.

In the case of COc1cccc(Nc2c(C(N)=O)cnc3c(C)cc(S(=O)(=O)c4cccc(C(=O)N(C)C)c4)cc23)c1, the Potency [4] is reported as 21.1 µM (active), the Potency [5] is reported as 13.3 µM (active) and the Potency [9] is reported as 16.8 µM (active). The Potency [6] was “inactive” and the Potency (CRL-7250) was “inactive”.

With CCOc1nc2cccc(C(=O)OCc3oc(=O)oc3C)c2n1Cc1ccc(-c2ccccc2-c2noc(O)n2)cc1 the Potency [11] was “inactive”, the outcome [1] was “inactive” and the Potency [12] was “inactive”. For the same compound, the outcome [2] was “inactive”, the Potency [3] was “inactive” and the activity change, negative = inhibition [6] was -28.5%. The Potency (CRL-7250) was “inactive”.

For CC(C)c1ccc2c(c1)CCC1[C@](C)(C(=O)O)CCC[C@]21C (some centres undefined), the outcome [10] was “inactive” and the Potency (CRL-7250) was “inactive”.

In the case of CN(C)S(=O)(=O)c1ccc(NC(=S)N2CCC(C(O)(c3ccccc3)c3ccccc3)CC2)cc1, the Potency [13] is reported as “inactive” and the Potency (CRL-7250) is reported as “inactive”.

With Nc1nc(=O)n([C@H]2C[C@H](O)[C@@H](CO)O2)cc1F the Potency [4] was 0.769 µM (active), the Potency [5] was 1.93 µM (active) and the Potency [14] was 0.0108 µM (active). The Potency [3] was “inactive”, the activity change, negative = inhibition [6] was -95.3% and the Potency [15] was 0.0136 µM (active). The Potency (CRL-7250) was “inactive”.
